# Experimental data as given in PubChem BioAssay (NCATS).
# Several values for one entry are separate records, joined by “and”; a condition that tells them apart may be missing. Identical values can stand only once. Records with an inconclusive call do not appear. Unmarked numbers belong to inactive results. Activity calls are given as the source filed them. Calls follow the shape of the dose curve; as a rule, active = well fitted curve in the direction sought with a large enough effect; inconclusive = small, poorly fitted or top-dose-only effect, or another doubt; inactive = no such curve, though single readings can be large; an effect the other way counts as inactive or inconclusive.
# Experiments:
# [1] = Viability qHTS for spleen associated tyrosine kinase inhibitor (SYKi) naive MV4-11 cells (AID 1963823); settings: MV4-11 AML viability, CellTiter-Glo luminescence, 72 h; series mostly up to 45 µM; also: nearly all actives have a fitted effect of over 40% in size; also: potency is read from the fitted curve at half-maximal effect
# Procedure, shortened: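 In this viability screen, compounds acted on SYK inhibitor naive MV4-11 cells for three days (72 hr, 37 C). Remaining viable cells were measured by CellTiter-Glo luminescence following a 10 min room-temperature development.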
# [2] = Viability qHTS for spleen associated tyrosine kinase inhibitor (SYKi) drug resistant MV4-11 cells (AID 1963824); settings: SYKi-resistant MV4-11 viability, CellTiter-Glo, 72 h; series mostly up to 45 µM; also: nearly all actives have a fitted effect of over 35% in size; also: potency is read from the fitted curve at half-maximal effect
# Procedure, shortened: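 SYK-inhibitor-resistant MV4-11 AML cells were seeded at 500 per well onto compound and cultured 72 hours (37 °C, 5% CO2). CellTiter-Glo was then added, and after 10 min at room temperature, luminescence gave viability.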
# [3] = Quantitative highthroughput screen to assess conditional lethalithy of NOMO1 cells grown in RPMI1640 with dialyzed fetal bovine serum (RPMI+ds) (AID 1963877); settings: NOMO1 in RPMI+dialyzed FBS viability, ATP luminescence, 48 h; series mostly up to 45.8 µM; also: nearly all actives have a fitted effect of over 30% in size; also: potency is read from the fitted curve at half-maximal effect;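 as to Viability: 100% = DMSO control wells and 0% = empty wells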
# Procedure, shortened: (§1)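 Each medium arm—HPLM with 10% dialyzed FBS, or RPMI1640 with 5 mM glucose and 10% untreated or dialyzed FBS—was screened against an 11-point, 3-fold compound titration for 48 h at 37 °C, with CellTiter-Glo luminescence as endpoint.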
# [4] = Quantitative highthroughput screen to assess conditional lethalithy of NOMO1 cells grown in Human Plasma-Like Medium with dialyzed fetal bovine serum (HPLM+ds) (AID 1963878); settings: NOMO1 AML cells in HPLM+ds, CellTiter-Glo viability, 48 h; series mostly up to 45.8 µM; also: nearly all actives have a fitted effect of over 35% in size; also: potency is read from the fitted curve at half-maximal effect;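 as to Viability: 100% = DMSO wells and 0% = empty wells on each plate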
# Procedure, shortened: as §1
# [5] = Quantitative highthroughput screen to assess conditional lethalithy of P12 Ichikawa cells grown in Human Plasma-Like Medium with dialyzed fetal bovine serum (HPLM+ds) (AID 1963879); settings: ATP luminescence, 48 h; Potency: viability; series mostly up to 45.8 µM; also: nearly all actives have a fitted effect of over 35% in size; also: potency is read from the fitted curve at half-maximal effect
# Procedure, shortened: as §1
# [6] = Quantitative highthroughput screen to assess conditional lethalithy of P12 Ichikawa cells grown in RPMI1640 with dialyzed fetal bovine serum (RPMI+ds) (AID 1963880); settings: ATP luminescence, 48 h; Potency: P12-Ichikawa viability; series mostly up to 45.8 µM;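 also: 100% = DMSO wells and 0% = empty wells on each plate; nearly all actives have a fitted effect of over 35% in size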
# Procedure, shortened: as §1
# [7] = Cellular viability qHTS for adrenocortical cancer (ACC) cell line SW-13 (AID 1963989); settings: SW-13 ACC cells viability, CellTiter-Glo, 48 h; activity (max response): hits give low values;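 also: cells grown in serum-free medium with ITS supplement; % is scaled to controls: 0 for no effect and ±100 for the full control effect; nearly all actives have a fitted effect of over 65% in size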
# Procedure, shortened: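 Viability was read as CellTiter-Glo luminescence after 48 h compound treatment (up to 46 uM final) of SW-13 cells grown serum-free; titration curves were fit with a four-parameter logistic model to give IC50 and efficacy.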
# [8] = Cellular viability qHTS for adrenocortical cancer (ACC) cell line NCI-H295R (AID 1963990); settings: CellTiter-Glo ATP luminescence, 48 h; series mostly up to 46.1 µM; also: nearly all actives have a fitted effect of over 60% in size; also: potency is read from the fitted curve at half-maximal effect
# Procedure, shortened: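 CellTiter-Glo ATP luminescence, read 48 h after compound addition, measured viability of NCI-H295R adrenocortical cells grown serum-free with ITS. Final concentrations spanned up to 46 uM. Data normalized to DMSO and doxorubicin, fitted for IC50 and maximal response.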
# [9] = Quantitative highthroughput screen to assess conditional lethalithy of P12 Ichikawa cells grown in RPMI1640 with untreated serum (RPMI+s) (AID 1963881); settings: ATP luminescence, 48 h; Potency: viability; series mostly up to 45.8 µM
# Procedure, shortened: as §1
# [10] = Quantitative highthroughput screen to assess conditional lethalithy of NOMO1 cells grown in RPMI1640 with untreated serum (RPMI+s) (AID 1963876); settings: NOMO1 AML cells in RPMI+serum, CellTiter-Glo viability, 48 h; series mostly up to 45.8 µM
# Procedure, shortened: as §1
# [11] = Quantitative highthroughput screen to assess conditional lethalithy of SEM cells grown in RPMI1640 with unreated serum (RPMI+s) (AID 1963883); settings: SEM B-ALL cells, CellTiter-Glo viability, 48 h; series mostly up to 45.8 µM
# Procedure, shortened: as §1
smiles,measurement,setting,value
CC(C)(C)c1cc(C=C(C#N)C#N)cc(Br)c1O,Potency,[1],16600 nM (active)
same,Potency,[2],16600 nM (active)
same,Potency,[3],inactive
same,Potency,[4],inactive
same,Potency,[5],inactive
same,Potency,[6],inactive
same,activity (max response),[7],9.19%
same,Potency,[8],inactive
C[C@@H]1CCC/C=C/[C@H]2C[C@@H](O)C[C@@H]2[C@@H](O)/C=C/C(=O)O1,Potency,[1],184 nM (active)
same,Potency,[2],146 nM (active)
CC(NC(C)(C)C)C(=O)c1cccc(Cl)c1 (stereo not drawn),Potency,[1],inactive
same,Potency,[2],inactive
same,Potency,[3],inactive
same,Potency,[4],5900 nM (active)
same,Potency,[5],inactive
same,Potency,[6],inactive
same,Potency,[9],inactive
same,activity (max response),[7],8.14% and 1.12%
same,Potency,[8],inactive
CN1[C@H]2C[C@H](OC(=O)[C@H](CO)c3ccccc3)C[C@@H]1[C@@H](O)C2,Potency,[1],inactive
same,Potency,[2],inactive
CC1=C(O)C(=O)C=C2C1=CC=C1[C@@]2(C)CC[C@@]2(C)[C@@H]3C[C@](C)(C(=O)O)CC[C@]3(C)CC[C@]12C,Potency,[1],590 nM (active)
same,Potency,[2],468 nM (active)
same,Potency,[10],3720 nM (active)
same,Potency,[3],2640 nM (active)
same,Potency,[4],2960 nM (active)
same,Potency,[5],5900 nM (active)
same,Potency,[11],2640 nM (active)
same,Potency,[8],6310 nM (active)
Nc1ncnc2c1ncn2[C@@H]1O[C@@H]2COP(O)(=S)O[C@H]2[C@H]1O (stereo partly drawn),viability (% of control),[1],76.1% [at 9.25 µM]
same,"viability, % of control",[2],81% [at 9.25 µM]
CC[C@H](C)[C@H](NC(=O)[C@H]1CCCCN1C)C(=O)N(COC(=O)CC(C)C)[C@H](C[C@@H](OC(C)=O)c1nc(C(=O)N[C@@H](Cc2ccc(O)cc2)C[C@H](C)C(=O)O)cs1)C(C)C,Potency,[1],0.4 nM (active)
same,Potency,[2],0.4 nM (active)
